# An excerpt weighted towards active compounds, which were near 19% of everything screened.
# HT1080-NT tox = kills 2HG-producing HT-1080-NT fibrosarcoma cells; HT-1080-NT fibrosarcoma viability, CellTiter-Glo ATP luminescence, 48 h; Potency, µM (titrated, usually from 46.1 µM), without a hit: at the highest dose activity, negative = less viability, most hits filed as cytotoxic; actives 1.6% (n = 360,000);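 also: NT is the 2HG producing partner of a matched IDH1 knockdown line; 0% = DMSO-treated cells and -100% = media-only wells without cells; nearly all actives have a fitted effect of over 55% in size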
#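 Viability by CellTiter-Glo luminescence after 48 h compound exposure at 37C of HT-1080-NT cells (750/well, RPMI, 5% FBS). % activity scaled between DMSO wells and medium-only wells, then curve-fitted and categorized by curve class.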
# HT1080 IDH1KD tx = HT-1080 IDH1 knockdown cell toxicity (counter line); HT-1080 IDH1 knockdown viability, ATP luminescence, 48 h; Potency, µM (series often up to 46.1 µM), for the others: at the top dose activity, negative = toxicity, most hits filed as cytotoxic; actives 2% (n = 360,000); AID 686971;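 also: 0% = DMSO wells and -100% = cell-free medium wells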
#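 IDH1KD HT-1080 cells, 750/well, RPMI + 5% FBS; compound pinned after 2 h settling; 48 h, 37 °C; CellTiter-Glo luminescence; % activity normalised to DMSO and no-cell wells; curves fitted, classed by r2 and efficacy.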
# KB-3-1 tox = kills parental KB-3-1 adenocarcinoma cells | KB-3-1 viability, CellTiter-Glo ATP luminescence, 72 h | actives 1.4% (n = 400,000) | AID 1347075 | Potency, µM (highest dose often 46.1 µM), actives largely listed as cytotoxic; also: nearly all actives have a fitted effect of over 60% in size
#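 KB-3-1 parental drug-naive adenocarcinoma cells in DMEM/10% FBS, incubated 72 h at 37 C with pin-transferred compounds across a concentration series. Viability by CellTiter-Glo luminescence; concentration-response curves fitted after normalization.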
# DT40 TDP1 CPT = growth inhibition of DT40 Tdp1-/-;hTDP1 cells with camptothecin (screen for TDP1 inhibitors); chicken DT40 Tdp1-/-;hTDP1 cells + 20 nM CPT, ATP luminescence, 48 h; Potency, µM (series often up to 46.2 µM), without a hit: at the top dose activity change, negative = growth inhibition, hits mostly inhibitors; actives 12% (n = 420,000); AID 686979; also: nearly all actives have a fitted effect of over 55% in size
#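 Cell growth measured by CellTiter-Glo luminescence after a minimum 48 h, 37 C compound exposure with 20 nM CPT in Tdp1-knockout DT40 cells stably expressing hTDP1, seeded 400/well; qHTS titration format.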
# DT40 TDP1 no CPT = qHTS for Inhibitors of human tyrosyl-DNA phosphodiesterase 1 (TDP1): qHTS in cells in absence of CPT | DT40 Tdp1-/- hTDP1 cells, no CPT, ATP luminescence, 48 h | Potency, µM (series often up to 46.2 µM), without a hit: at the top dose activity change, negative = growth inhibition, usual class: inhibitors | actives 15% (n = 420,000) | AID 686978, 2013; also: nearly all actives have a fitted effect of over 55% in size
#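 Camptothecin absent (DMSO only). Human TDP1-complemented DT40 knockout cells, 400 cells/well, 37 °C for minimum 48 hr; ATP measured via CellTiter-Glo, 30 min dark incubation, luminescence.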
# KB-V1 MDR tox = KB-V1 MDR subline cytotoxicity. AID 1347076. KB-V1 MDR cells viability, CellTiter-Glo, 72 h. Potency, µM (series often up to 46.1 µM), most hits filed as cytotoxic. actives 3.4% (n = 400,000); also: nearly all actives have a fitted effect of over 60% in size
#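 Compound-treated KB-V1 multidrug-resistant cells, 72 h, 37 degrees C; viability by CellTiter-Glo. Fitted qHTS curves give the values.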
# The depositor's hits bear a star; i = inactive; ? = inconclusive; . = no result given; [ ] = dose if it differs, or a comment. Calls follow the shape of the dose curve; as a rule, active = well fitted curve in the direction sought with a large enough effect; inconclusive = small, poorly fitted or top-dose-only effect, or another doubt; inactive = no such curve, though single readings can be large; an effect the other way counts as inactive or inconclusive. Unless noted, % is scaled to controls: 0 for no effect and ±100 for the full control effect; potency is read from the fitted curve at half-maximal effect.
SMILES,HT1080-NT tox,HT1080 IDH1KD tx,KB-3-1 tox,DT40 TDP1 CPT,DT40 TDP1 no CPT,KB-V1 MDR tox
CSCCOC(=O)c1[nH]c2c(c1C)C(=O)CC(c1ccco1)C2 (centres undefined),?,2.3µM*,1.2µM*,0.73µM*,0.82µM*,?
Nc1cc(Cl)nc(N/N=C/c2c(O)ccc3ccccc23)n1,?,?,i,?,16µM*,i
COc1ccccc1N1CCN(C(=O)c2cnn(-c3ccc(C)c(C)c3)c2C2CCN(C(=O)OC(C)(C)C)CC2)CC1,.,.,21µM*,21µM*,21µM*,i
CCCCC[C@@H](C)N1C[C@H](COCc2ccccc2)Oc2cc(N3CCC[C@@H]3CO)ccc2S1(=O)=O,?,?,i,?,18µM*,i
CCC(C)C(NC(N)=O)C(=O)Nc1ccc(OCc2ccccc2)cc1 (centres undefined),-2%,2%,i,-17%,4%,i
O=C(Nc1ccc(C(F)(F)F)cc1)c1csc(-c2ccncc2)n1,-17%,-24%,i,-10%,?,?
Cc1ccc(C2NC(=O)c3ccccc3N2)c(C)c1 (centres undefined),7.3µM*,18µM*,3.7µM*,2.1µM*,2.9µM*,5.8µM*
COCCN(C(=O)COC(=O)CCCOc1ccc(OC)cc1)c1c(N)n(Cc2ccccc2)c(=O)[nH]c1=O,-2%,-18%,i,-14%,-4%,i
CSCCC1NC(=O)C(C(C)=NNC(N)=O)=C1O (centres undefined),12%,20%,i,?,16µM*,i
CCOC(=O)C1CCCN(S(=O)(=O)c2ccc3ccccc3c2)C1 (centres undefined),-24%,-17%,i,-28%,?,i
N=c1c(C(=O)NC2CCCCC2)cc2c(=O)n3ccccc3nc2n1CC1CCCO1 (centres undefined),10%,4%,i,4%,?,i
CCOC(=O)c1c(C)c(C(=O)NCc2cccs2)c(C)n1CC,?,5%,i,-23%,-18%,15µM*
COC(=O)c1cc(=O)nc(NN=Cc2ccc(OC)cc2)s1,?,5%,i,-18%,-20%,i
Cc1csc(NC(=O)CN2C(=O)COc3ccc(Cl)cc32)n1,1%,2%,i,-15%,-28%,i
CCOc1ccc(NC(=O)Nc2ccc3nsnc3c2)cc1,5%,13%,i,?,?,i
Cc1onc(-c2c(F)cccc2Cl)c1C(=O)N1CCOC12CCCCC2,-13%,-12%,i,1%,-27%,i
CN1CCN(/N=C/c2c3ccccc3c(Cl)c3ccccc23)CC1,23µM*,21µM*,i,?,?,?
COC(=O)c1ccccc1NC(=O)CSc1nncn1-c1ccccn1,-11%,-2%,i,1%,1%,i
CN(Cc1ccccc1Cl)C(=O)c1cc2ccccc2o1,-3%,-3%,i,?,?,i
O=C1CC(Sc2ccc(Cl)cc2)C(=O)N1c1ccc2c(c1)OCCO2 (centres undefined),-19%,-17%,i,2.9µM*,15µM*,i
Cc1ccc(C)c(OCC(=O)NCC(C)C)c1C,12%,7%,i,-18%,-27%,i
COc1ccc(C(C)NC(=O)C2CCN(CCCc3ccccc3)CC2)cc1OC (centres undefined),?,24%,i,-12%,-9%,i
CN1CCN(C(=O)CCN2C(=O)/C(=C\c3ccc(F)cc3)SC2=S)CC1,12%,12%,?,18µM*,15µM*,i
CCC1CCCCN1C(=O)CSc1nnc(-c2ccc(OC)cc2)o1 (centres undefined),-1%,-3%,i,?,21µM*,?
C/C(Cn1nnc([N+](=O)[O-])n1)=N\NC(=O)c1ccncc1,0%,-30%,i,16µM*,21µM*,?
SMILES,HT1080-NT tox,HT1080 IDH1KD tx,KB-3-1 tox,DT40 TDP1 CPT,DT40 TDP1 no CPT,KB-V1 MDR tox
COc1ccc(C2(c3ccc(OC)cc3)NC(=O)N(CC(=O)Nc3ccc(OC(F)F)cc3)C2=O)cc1,-20%,-18%,?,?,18µM*,?
COc1ccc(C(CC(=O)N2CCCC(C)C2)c2c(OC)cc(OC)c3ccc(=O)oc23)cc1 (centres undefined),-5%,-9%,i,?,18µM*,i
Cc1ccc(S(=O)(=O)N2CCCCC2CCNC(=O)C(=O)NC2CCCC2)cc1 (centres undefined),-7%,-17%,i,?,21µM*,?
CC1CCCN(c2nc3c(-c4ccc(Cl)cc4)nnn3c3ccccc23)C1 (centres undefined),.,.,i,12%,11%,i
Nc1c(C(=O)Nc2ccccc2Cl)c2ccccn2c1C(=O)c1ccc(Cl)cc1,.,.,i,-14%,-24%,i
CCC(=O)NC(c1cccs1)c1cc(Cl)c2cccnc2c1O (centres undefined),?,?,i,4.6µM*,3.3µM*,i
CCOC(=O)C(=C1Nc2ccccc2N1)n1c(-c2ccco2)nc2ccccc21,-6%,-2%,i,7.3µM*,?,i
CCc1ccccc1NC(=S)N1CCN(c2ccccc2F)CC1,-2%,4%,i,-20%,?,i
CCCCn1c(N)c(N(CCOC)C(=O)CCS(=O)(=O)c2ccc(C)cc2)c(=O)[nH]c1=O,-2%,0%,?,-1%,-4%,?
COc1cc(NC(=O)CSc2nc(C3CC3)nc3ccccc23)cc(OC)c1,13µM*,?,i,-5%,?,i
Cc1oc2ncn(CC(C)C)c(=O)c2c1C(=O)NCCCN1CCCCC1C (centres undefined),.,.,i,-13%,-4%,i
COc1ccc(NC(=O)CSCC(=O)Oc2c(OC)cccc2OC)cc1,1%,-1%,i,2%,1%,i
Cc1nn(CCC(=O)NNC(=S)Nc2ccc(F)cc2)c(C)c1Br,0%,-1%,i,?,?,i
CCOc1cc(CNC(=O)c2ccc3c(c2)N(C)C(=O)C2CCCCN32)cc(OCC)c1OCC (centres undefined),.,.,i,?,?,i
Cc1ccc(S(=O)(=O)N2C[C@H]3N(C(=O)OC(C)C)N(C(=O)OC(C)C)C[C@H](OC(=O)NCC4CCCCC4)[C@@]3(O)C2)cc1,21µM*,?,?,21µM*,26µM*,?
CC(C)(C)OC(=O)NCc1ccc(CNC(=O)c2nc[nH]c2C(=O)N2CCc3ccccc3C2)cc1,5%,4%,i,?,18µM*,i
O=C(Cn1ncc(Cl)c(Cl)c1=O)NCC1CCCCC1,?,?,15µM*,2.6µM*,1.8µM*,i

# Screening results (PubChem BioAssay)
